Screening results deposited in PubChem BioAssay by several laboratories.
This is a sample that favours compounds with a hit; in the whole collection about 4.6% have one here.
SKKanGAS inh – SKKanGAS growth inhibition. S. pyogenes SKKanGAS, kanamycin growth, BacTiter-Glo, 6 h. inhibition, % at 7.5 µM. 300,000 compounds, 1.3% hits;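 active means mean replicate score, as percent of positive control median, at least 50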;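 further: strain carries kanamycin resistance gene driven by streptokinase promoter and grows in 40 µg/ml kanamycin; loss of luminescence reflects streptokinase promoter inhibition or plain growth inhibition; 0% = median of DMSO wells and 100% = positive control at its reference dose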
TIM10 inh – TIM10 yeast growth inhibition; S. cerevisiae TIM10 strain growth, BacTiter-Glo luminescence, 24 h; inhibition, % at 10 µM; 330,000 compounds, 1.4% hits; AID 463195;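 active means inhibition of 40% or more at the single tested concentration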;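 further: wild-type TIM10 isogenic control strain grown at permissive 25 °C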
tim23-1 inh – growth inhibitors of tim23-1 mutant yeast; 330,000 compounds, 1.3% hits; S. cerevisiae tim23-1 growth, BacTiter-Glo luminescence, 24 h; inhibition, % at 20 µM;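 active means growth inhibition of the mutant yeast at or above 50%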;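 further: temperature-sensitive mutant grown at 25 °C; plate controls were DMSO-treated mutant yeast for no effect and medium wells lacking yeast for full effect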
tim10-1 inh – growth inhibitors of tim10-1 mutant yeast; S. cerevisiae tim10-1 ts strain growth, BacTiter-Glo, 24 h; inhibition, % at 20 µM; 330,000 compounds, 2.2% hits;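 active means inhibition of at least 40%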;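 further: mutant grown at 25 °C; 0% = DMSO wells with yeast and 100% = wells holding no yeast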
NLRP3 yeast inh – NALP3 inhibition in yeast; Yeast reconstituted NLRP3/ASC/caspase-1, beta-gal luminescence, 24 h; inhibition, % at 10 µM; 330,000 compounds, 0.39% hits; AID 2825;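 active means inhibition of 50% or more; inactive means inhibition below 50%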;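 further: plate controls were induced DMSO wells for no effect and uninduced yeast grown without galactose for full effect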
tim10-1 conf – confirmation of tim10-1 mutant yeast growth inhibitors; S. cerevisiae tim10-1 ts strain growth, BacTiter-Glo, 24 h; shares compounds with tim10-1 inh; AID 463213; 7,400 compounds, 56% hits; inhibition, % at 20 µM;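 active means inhibition of yeast growth at or above a set limit in either of two repeat tests at 20 µM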;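 further: tim10-1 mutant grown at permissive 25 °C to find synthetic lethal compounds; 0% = DMSO yeast wells and 100% = medium wells without yeast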
tim10 confirm – confirmation of TIM10 yeast growth inhibitors; shares compounds with TIM10 inh; S. cerevisiae tim10 strain growth, BacTiter-Glo luminescence, 24 h; inhibition, % at 10 µM; 4,600 compounds, 63% hits;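 active means inhibition of yeast growth at or above a set limit in either of two replicates at 10 µM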;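 further: this counterscreen used the strain with wild-type TIM10; 0% = yeast with DMSO and 100% = medium wells lacking yeast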
tim23-1 confirm – tim23-1 yeast growth inhibition, confirmed. 4,400 compounds, 83% hits. inhibition, % at 20 µM. S. cerevisiae tim23-1 growth, BacTiter-Glo luminescence, 24 h. shares compounds with tim23-1 inh;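 active means inhibition above about 39% in either of two replicate wells at 20 µM, limit read from the data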;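 further: temperature-sensitive tim23-1 mutant grown at 25 °C; 0% = DMSO wells with yeast and 100% = medium wells without yeast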
The depositor's hits bear a star; / = no result shown.

SMILES	SKKanGAS inh	TIM10 inh	tim23-1 inh	tim10-1 inh	NLRP3 yeast inh	tim10-1 conf	tim23-1 confirm	others
COc1ccc(C(=O)/C(=C/c2cccs2)c2nc3ccccc3o2)cc1	16	43*	53*	49*	23	42*	54*	tim10 confirm=-15
Cc1cc(C)c(S(=O)(=O)Nc2ccc(C(=O)O)cc2)cc1S(=O)(=O)Nc1ccc(C(=O)O)cc1	0	1	-9	-5	13	/	/
CCCn1ccnc1SCC(=O)Nc1c(C)n(C)n(-c2ccccc2)c1=O	/	2	8	3	2	/	/
O=C(C1CCN(S(=O)(=O)c2cc(Cl)ccc2Cl)CC1)N1CCCC1	2	-13	16	15	29	/	/
COc1cccc(/C=C/c2n[nH]c(=O)c(C#N)c2C)c1	-3	13	22	2	4	/	/
COc1ccc(OC)c(C(c2nnnn2C2CCCC2)N2CCc3ccccc3C2)c1 (configuration not stated)	-14	36	52*	42*	-8	38*	42*
Nc1ccc(-n2cc(-c3ccccc3)[nH]c2=S)cc1	-2	21	33	37	22	/	/
COc1ccc(CNc2ccc3c(c2)ncn3-c2ccccc2OC)cc1	7	64*	61*	53*	46	27	71*	tim10 confirm=62*
O=C(CC1c2ccccc2Oc2ccccc21)Nc1ccccc1C(F)(F)F	-5	-1	-5	-11	26	/	/
N#CC(c1ccc(Cl)cc1)c1ccc2c(C(F)(F)F)cc(C(F)(F)F)nc2n1 (configuration not stated)	38	64*	62*	71*	20	49*	60*	tim10 confirm=54*
COc1ccc(-c2nc(-c3ccccc3)c(-c3cc([N+](=O)[O-])ccc3C)[nH]2)cc1O	2	17	53*	44*	-3	36*	58*
CCOC(=O)C1CCN(S(=O)(=O)c2ccc(Cl)cc2OC)CC1	5	9	17	17	17	/	/
O=C(c1cc(C(=O)c2ccco2)cc(C(=O)c2ccco2)c1)c1ccco1	-12	-11	-29	12	19	/	/
C[C@H]1CN([C@@H](C)CO)C(=O)Cc2cc(NC(=O)C3CC3)ccc2O[C@H]1CN(C)Cc1ccc(C(=O)O)cc1	/	1	2	-6	17	/	/
COc1ccc(/C=C/C(=O)c2ccc([N+](=O)[O-])o2)cc1	30	70*	79*	45*	5	16	-4	tim10 confirm=79*
CCOC(=O)c1c(CSc2ccc(C)cc2)oc2ccc(O)cc12	43	-10	16	40	28	4	/
CN(C)c1cccc(C(=O)OCC(=O)N(C)c2ccccc2)c1	3	30	52*	48*	13	48*	50*
CC[n+]1c(/C=C2\C=C(C)CC(C)(C)C2)sc2ccccc21	-1	37	51*	45*	16	39*	55*
COc1ccc(-n2nc(C(=O)NCC(=O)NCCCN3CC(C)CC(C)C3)c3ccccc3c2=O)cc1OC (configuration not stated)	17	5	-2	-7	-2	/	/
COc1ccc(/C(N)=N/OC(=O)c2ccc3c(c2)OCO3)cc1OC	-4	47*	59*	69*	10	75*	56*	tim10 confirm=46*
FC(F)(F)c1cc(C(F)(F)F)c2ccc(N3CCN(c4ccc(Cl)cc4)CC3)nc2n1	1	-29	-36	18	12	/	/
O=C(COC(=O)C1CCN(c2ccc(C(F)(F)F)cn2)CC1)Nc1ccc(Cl)cc1	14	19	56*	43*	19	46*	60*
O=C1Nc2ccccc2/C1=N\N=C\C1=C(N2CCOCC2)C(=C\c2ccccc2)/CC1	27	47*	58*	61*	-6	52*	51*	tim10 confirm=36*
COc1ccc(S(=O)(=O)N2CC(C)N(C(=O)N3CCOCC3)C2)cc1 (configuration not stated)	-4	-5	7	9	3	/	/
O=C(COC(=O)c1cc(Br)ccc1O)Nc1cccnc1Cl	-9	-2	-2	8	5	/	/
SMILES	SKKanGAS inh	TIM10 inh	tim23-1 inh	tim10-1 inh	NLRP3 yeast inh	tim10-1 conf	tim23-1 confirm	others
CCCCNC(=O)CSc1nnc(-c2c[nH]c3ccccc23)n1CC1CCCO1 (configuration not stated)	3	-8	8	9	-1	/	/
Cc1nc(NC(=O)c2ccccc2)sc1-c1csc(NCc2ccccc2)n1	17	19	43	24	5	/	/
CCCCOc1ccc(-c2cc(C(=O)NNC(=S)NCC)c3ccccc3n2)cc1	63*	47*	67*	72*	10	70*	74*	tim10 confirm=46*
COc1cccc(CN(CC(=O)NC2CCCC2)C(=O)Cn2nnc(-c3cccs3)n2)c1	-5	13	13	16	2	/	/
COC(=O)C1C2C=CC3(CN(c4cccc(Cl)c4)C(=O)C13)O2 (configuration not stated)	-10	4	15	14	2	/	/
Fc1ccccc1-c1nc(NC2CCCC2)c2ccccc2n1	7	52*	67*	52*	10	50*	75*	tim10 confirm=48*
CC(C(=O)Nc1cccc([N+](=O)[O-])c1)N1C(=O)NC2(CCCC2)C1=O (configuration not stated)	1	12	1	12	-2	/	/
Cc1ccc(NC(=O)CS(=O)CC(=O)Nc2ccccc2-c2ccc(C)o2)cc1 (configuration not stated)	1	29	50*	45*	5	28*	47*
C=CCNC(=O)/C(C#N)=C/c1c(C)nn(-c2ccc(Cl)cc2)c1Cl	3	58*	56*	63*	16	59*	66*	tim10 confirm=63*
CCOC(=O)N1CCC(n2c(SCC(=O)N3CCCC3)nc3ccccc3c2=O)CC1	5	11	7	25	-1	/	/
COc1ccccc1CNC(=O)COC(=O)/C=C/c1ccc2ccccc2n1	/	21	24	27	14	/	/
Cc1ccc(CNC(=O)/C(C#N)=C\c2ccc(N(C)C)cc2)cc1	35	45*	20	45*	9	29	/	tim10 confirm=17
O=C(c1ccc(CS(=O)Cc2cccc(Cl)c2)o1)N1CCN(C2CCCCC2)CC1 (configuration not stated)	-4	-13	-12	-5	3	/	/
CCOC(=O)c1cnc2ccc(OC)cc2c1NCc1ccccc1	-3	36	38	30	4	/	/
Cc1ccc(S(=O)(=O)N/N=C/c2ccc(OCC(=O)NC(C)C)cc2)cc1	-5	-8	0	-16	5	/	/
O=C(CNC(=O)c1ccc(Br)o1)NCC1COc2ccccc2O1 (configuration not stated)	/	4	15	14	-2	/	/
O=C(CSc1ccc(-c2cccs2)nn1)c1cccs1	-10	32	21	18	-28	/	/
